Data from PubChem BioAssay (NCI).
The panel holds about 83,000 compounds, 20% with a hit somewhere; the sample as a whole holds those more often.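 Activity criterion: percent growth below 10, measured after cells in 96-well plates were exposed to a single compound concentration for 48 hours.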 Unmarked numbers belong to inactive results. Activity calls are given as the source filed them.

Assays:
Assay in all cases: NCI-60 one-dose screen, 48 h (100 = growth as untreated, 0 = no growth, -100 = all killed)
Conditions in all cases: 10 µM unless noted
[1] = test system: DU-145 prostate
[2] = test system: K-562 leukemia
[3] = test system: MALME-3M melanoma
[4] = test system: MDA-MB-231 breast
[5] = test system: RXF 393 renal
[6] = test system: SF-268 CNS
[7] = test system: SF-295 CNS
[8] = test system: SF-539 CNS
[9] = test system: UACC-257 melanoma
[10] = test system: M14 melanoma
[11] = test system: HCT-15 colon
[12] = test system: HT29 colon
[13] = test system: SNB-75 CNS
[14] = test system: SNB-19 CNS
[15] = test system: U251 CNS
[16] = test system: PC-3 prostate
[17] = test system: SK-MEL-5 melanoma
[18] = test system: UACC-62 melanoma
[19] = test system: LOX IMVI melanoma
[20] = test system: SK-MEL-28 melanoma

Q: Which results are given for Cc1cc(NCc2cc(Nc3ccnc4cc(Cl)ccc34)ccc2F)nc(N2CCCC2)n1?
A: growth [1]: 10.8%; growth [2]: -46.2% (active); growth [3]: -65.6% (active); growth [4]: -49.1% (active); growth [5]: -65.5% (active); growth [6]: -2.08% (active); growth [7]: -84.4% (active); growth [8]: -68.5% (active); growth [9]: -17.8% (active); growth [10]: -71.3% (active); growth [11]: -60.7% (active); growth [12]: -40.2% (active); growth [13]: -87.3% (active); growth [14]: 28.9%; growth [15]: -64.7% (active); growth [16]: 17.5%; growth [17]: -94.2% (active); growth [18]: -62.6% (active); growth [19]: -92.8% (active); growth [20]: -69.4% (active)

Q: Which growth [1] does the source give for COc1cc(-c2nn(-c3ccccc3)cc2-c2ccnc(NCCNS(=O)(=O)c3ccc(Cl)cc3)n2)ccc1Cl here?
A: Its growth is 50.7%.

Q: What about the growth [2] of the same compound?
A: The growth was 27.7%.

Q: What about the growth [3] of the same compound?
A: Its growth is 70%.

Q: And the growth [4]?
A: The growth was 53.5%.

Q: What about the growth [5] of the same compound?
A: The growth was 34.9%.

Q: And the growth [6]?
A: Its growth is 41.2%.

Q: And the growth [7]?
A: Its growth is 30.6%.

Q: And the growth [8]?
A: Its growth is 60.3%.

Q: And the growth [9]?
A: The growth was 34.8%.

Q: And the growth [10]?
A: The growth was 24.3%.

Q: And the growth [11]?
A: Its growth is 30.3%.

Q: And the growth [12]?
A: Its growth is 11.3%.

Q: And the growth [13]?
A: Its growth is 49.1%.

Q: What about the growth [14] of the same compound?
A: Its growth is 49.9%.

Q: And the growth [15]?
A: The growth was 28.4%.

Q: What about the growth [16] of the same compound?
A: Its growth is 18.3%.

Q: And the growth [17]?
A: The growth was 32.6%.

Q: What about the growth [18] of the same compound?
A: The growth was 41%.

Q: And the growth [19]?
A: Its growth is 32.3%.

Q: And the growth [20]?
A: Its growth is 49.2%.

Q: Which growth [1] does the source give for O=C(Nc1ccc(Nc2ccncc2)cc1)c1ccc(C(=O)Nc2ccc(Nc3ccncc3)cc2)cc1 here?
A: The growth was 85.8%.

Q: What about the growth [2] of the same compound?
A: The growth was 53.5%.

Q: And the growth [3]?
A: Its growth is 5.82% (active).

Q: And the growth [4]?
A: The growth was 84.4%.

Q: What about the growth [5] of the same compound?
A: The growth was 100%.

Q: What about the growth [6] of the same compound?
A: Its growth is 75%.

Q: And the growth [7]?
A: Its growth is 91.7%.

Q: And the growth [8]?
A: Its growth is 82.6%.

Q: What about the growth [9] of the same compound?
A: The growth was 24.2%.

Q: And the growth [10]?
A: Its growth is 44.2%.

Q: And the growth [11]?
A: The growth was 79.7%.

Q: What about the growth [12] of the same compound?
A: The growth was 32.9%.

Q: And the growth [13]?
A: The growth was 109%.

Q: What about the growth [14] of the same compound?
A: The growth was 77.4%.

Q: What about the growth [15] of the same compound?
A: Its growth is 64.2%.

Q: And the growth [16]?
A: Its growth is 60.4%.

Q: What about the growth [17] of the same compound?
A: Its growth is 34.4%.

Q: And the growth [18]?
A: The growth was 38.3%.

Q: And the growth [19]?
A: The growth was 65.5%.

Q: And the growth [20]?
A: Its growth is 43.4%.

Q: For S=C(Cc1ccc2c(c1)CCCC2)N1CCOCC1, which growth [1] is on record?
A: The growth was 104%.

Q: And the growth [2]?
A: Its growth is 107%.

Q: What about the growth [3] of the same compound?
A: The growth was 85.6%.

Q: And the growth [4]?
A: The growth was 103%.

Q: And the growth [5]?
A: Its growth is 115%.

Q: What about the growth [6] of the same compound?
A: Its growth is 101%.

Q: What about the growth [7] of the same compound?
A: The growth was 104%.

Q: What about the growth [8] of the same compound?
A: The growth was 99.6%.

Q: And the growth [9]?
A: Its growth is 91.5%.

Q: And the growth [10]?
A: Its growth is 99.5%.

Q: What about the growth [11] of the same compound?
A: Its growth is 101%.

Q: What about the growth [12] of the same compound?
A: Its growth is 87.9%.

Q: What about the growth [13] of the same compound?
A: Its growth is 95.1%.

Q: And the growth [14]?
A: Its growth is 102%.

Q: And the growth [15]?
A: The growth was 95.6%.

Q: What about the growth [16] of the same compound?
A: The growth was 97.8%.

Q: And the growth [17]?
A: The growth was 102%.

Q: What about the growth [18] of the same compound?
A: Its growth is 95.9%.

Q: And the growth [19]?
A: Its growth is 93.2%.

Q: What about the growth [20] of the same compound?
A: The growth was 102%.

Q: What does the source list for COc1cccc(-c2nn(-c3ccccc3)cc2-c2ccnc(NCCNC(=O)Nc3cccc(C(F)(F)F)c3)c2)c1?
A: growth [1]: 26.2%; growth [2]: 2.52% (active); growth [3]: 51.2%; growth [4]: -10% (active); growth [5]: 21.6%; growth [6]: 35.2%; growth [7]: 27.6%; growth [8]: 57.7%; growth [9]: 27.6%; growth [10]: 7.52% (active); growth [11]: 6.17% (active); growth [12]: -43.6% (active); growth [13]: 46.3%; growth [14]: 36%; growth [15]: 19.9%; growth [16]: 17.1%; growth [17]: 39.2%; growth [18]: -7.83% (active); growth [19]: -77.3% (active); growth [20]: 32.5%

Q: Which results are given for Cc1ccc(-c2cc3c(cc2O)C2CCCCC2(N2CCOCC2)O3)cc1 (stereo not given)?
A: growth [1]: 106%; growth [2]: 89.1%; growth [3]: 101%; growth [4]: 114%; growth [5]: 90.6%; growth [6]: 97.2%; growth [7]: 103%; growth [8]: 105%; growth [9]: 102%; growth [10]: 92.5%; growth [11]: 101%; growth [12]: 105%; growth [13]: 75.4%; growth [14]: 98.7%; growth [15]: 98.6%; growth [16]: 75.3%; growth [17]: 99.1%; growth [18]: 71.2%; growth [19]: 87.1%; growth [20]: 111%

Q: How did the growth [1] turn out when CNC(=O)c1cc(Oc2cccc3nc(Nc4ccc(F)c(Cl)c4)ccc23)ccn1 was run?
A: The growth was 93.2%.

Q: What about the growth [2] of the same compound?
A: The growth was 26%.

Q: What about the growth [3] of the same compound?
A: Its growth is 40.2%.

Q: What about the growth [4] of the same compound?
A: Its growth is 62.7%.

Q: What about the growth [5] of the same compound?
A: The growth was 75.3%.

Q: What about the growth [6] of the same compound?
A: The growth was 54.5%.

Q: What about the growth [7] of the same compound?
A: The growth was 87%.

Q: And the growth [8]?
A: The growth was 55.9%.

Q: What about the growth [9] of the same compound?
A: The growth was 40%.

Q: What about the growth [10] of the same compound?
A: Its growth is 51.8%.

Q: What about the growth [11] of the same compound?
A: The growth was 16.5%.

Q: What about the growth [12] of the same compound?
A: Its growth is 81.4%.

Q: What about the growth [13] of the same compound?
A: Its growth is 87.6%.

Q: And the growth [14]?
A: Its growth is 43.6%.

Q: What about the growth [15] of the same compound?
A: Its growth is 26.7%.

Q: And the growth [16]?
A: The growth was 30.8%.

Q: What about the growth [17] of the same compound?
A: The growth was 12.3%.

Q: And the growth [18]?
A: The growth was 25.3%.

Q: And the growth [19]?
A: The growth was 27%.

Q: And the growth [20]?
A: Its growth is 65.7%.
